In the supplement of paper PMC11732987, “Enantioselective OTUD7B fragment discovery through chemoproteomics screening and high-throughput optimisation” (Communications Chemistry, 2025):

Columns and labels:
Test in all cases: log2 ratio of Biotin-Ahx-Ub-VS probe labelling (fragment/DMSO); higher = less target engagement (more negative = stronger competition), active = hit call of the paper (q ≤ 0.05, log2 ratio ≤ -1)
Settings in all cases: compound concentration: 200 uM; treatment time: 3 h
USP42 = target: T1, USP42 (UniProt Q9H9J4)
T1 sequence (whole entry): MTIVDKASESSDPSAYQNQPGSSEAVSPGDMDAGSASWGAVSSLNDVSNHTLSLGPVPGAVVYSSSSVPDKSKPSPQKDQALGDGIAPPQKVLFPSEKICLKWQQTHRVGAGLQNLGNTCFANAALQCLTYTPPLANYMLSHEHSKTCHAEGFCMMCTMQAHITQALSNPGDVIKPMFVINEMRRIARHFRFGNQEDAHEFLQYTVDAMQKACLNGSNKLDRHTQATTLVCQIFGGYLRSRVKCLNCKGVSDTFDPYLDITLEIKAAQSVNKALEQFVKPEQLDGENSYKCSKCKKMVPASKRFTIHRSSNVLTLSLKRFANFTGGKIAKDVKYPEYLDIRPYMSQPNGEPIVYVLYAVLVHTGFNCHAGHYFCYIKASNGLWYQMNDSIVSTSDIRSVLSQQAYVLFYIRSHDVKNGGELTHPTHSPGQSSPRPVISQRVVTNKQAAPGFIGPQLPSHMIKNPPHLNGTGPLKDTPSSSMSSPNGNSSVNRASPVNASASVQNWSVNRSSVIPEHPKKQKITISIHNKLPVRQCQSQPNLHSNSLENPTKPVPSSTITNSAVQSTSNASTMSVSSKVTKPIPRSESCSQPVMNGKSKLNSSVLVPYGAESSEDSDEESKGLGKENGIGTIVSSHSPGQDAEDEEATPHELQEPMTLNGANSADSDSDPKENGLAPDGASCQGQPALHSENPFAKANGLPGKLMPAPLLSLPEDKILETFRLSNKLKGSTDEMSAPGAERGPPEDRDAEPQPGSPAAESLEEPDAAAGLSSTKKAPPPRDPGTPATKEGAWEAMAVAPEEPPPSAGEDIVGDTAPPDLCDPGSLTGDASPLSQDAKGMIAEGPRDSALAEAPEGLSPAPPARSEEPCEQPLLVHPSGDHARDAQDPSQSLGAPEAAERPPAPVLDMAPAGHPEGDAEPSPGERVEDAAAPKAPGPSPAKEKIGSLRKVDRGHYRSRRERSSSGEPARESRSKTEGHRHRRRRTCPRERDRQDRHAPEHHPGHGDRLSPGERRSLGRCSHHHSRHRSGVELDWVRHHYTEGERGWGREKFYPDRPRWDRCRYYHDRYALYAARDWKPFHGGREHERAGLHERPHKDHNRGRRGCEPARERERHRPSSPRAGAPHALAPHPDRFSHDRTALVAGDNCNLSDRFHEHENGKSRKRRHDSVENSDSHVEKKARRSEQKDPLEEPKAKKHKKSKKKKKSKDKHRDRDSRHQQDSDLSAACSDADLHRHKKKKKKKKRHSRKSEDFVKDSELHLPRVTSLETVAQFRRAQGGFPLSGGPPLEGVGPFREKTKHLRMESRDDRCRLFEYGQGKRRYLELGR
Summary of the method: (§1)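 The table lists average log2 ratios of fragment over vehicle, from an unpaired t-test on global-median-normalised Spectronaut label-free quantities. Proteins with ≥2 unique peptides were used. Samples were HEK293T lysate (495 µg) treated in triplicate with fragment at 200 µM or vehicle for 3 h, then with Biotin-Ahx-Ub-VS (0.5 µM final) for 1 h, with labelled DUBs NeutrAvidin-enriched and run by diaPASEF LC-MS/MS.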

USP46 = USP46 (UniProt P62068)
Summary of the method: as §1

USP47 = target: T2, USP47 (UniProt Q96K76)
T2 sequence (whole entry): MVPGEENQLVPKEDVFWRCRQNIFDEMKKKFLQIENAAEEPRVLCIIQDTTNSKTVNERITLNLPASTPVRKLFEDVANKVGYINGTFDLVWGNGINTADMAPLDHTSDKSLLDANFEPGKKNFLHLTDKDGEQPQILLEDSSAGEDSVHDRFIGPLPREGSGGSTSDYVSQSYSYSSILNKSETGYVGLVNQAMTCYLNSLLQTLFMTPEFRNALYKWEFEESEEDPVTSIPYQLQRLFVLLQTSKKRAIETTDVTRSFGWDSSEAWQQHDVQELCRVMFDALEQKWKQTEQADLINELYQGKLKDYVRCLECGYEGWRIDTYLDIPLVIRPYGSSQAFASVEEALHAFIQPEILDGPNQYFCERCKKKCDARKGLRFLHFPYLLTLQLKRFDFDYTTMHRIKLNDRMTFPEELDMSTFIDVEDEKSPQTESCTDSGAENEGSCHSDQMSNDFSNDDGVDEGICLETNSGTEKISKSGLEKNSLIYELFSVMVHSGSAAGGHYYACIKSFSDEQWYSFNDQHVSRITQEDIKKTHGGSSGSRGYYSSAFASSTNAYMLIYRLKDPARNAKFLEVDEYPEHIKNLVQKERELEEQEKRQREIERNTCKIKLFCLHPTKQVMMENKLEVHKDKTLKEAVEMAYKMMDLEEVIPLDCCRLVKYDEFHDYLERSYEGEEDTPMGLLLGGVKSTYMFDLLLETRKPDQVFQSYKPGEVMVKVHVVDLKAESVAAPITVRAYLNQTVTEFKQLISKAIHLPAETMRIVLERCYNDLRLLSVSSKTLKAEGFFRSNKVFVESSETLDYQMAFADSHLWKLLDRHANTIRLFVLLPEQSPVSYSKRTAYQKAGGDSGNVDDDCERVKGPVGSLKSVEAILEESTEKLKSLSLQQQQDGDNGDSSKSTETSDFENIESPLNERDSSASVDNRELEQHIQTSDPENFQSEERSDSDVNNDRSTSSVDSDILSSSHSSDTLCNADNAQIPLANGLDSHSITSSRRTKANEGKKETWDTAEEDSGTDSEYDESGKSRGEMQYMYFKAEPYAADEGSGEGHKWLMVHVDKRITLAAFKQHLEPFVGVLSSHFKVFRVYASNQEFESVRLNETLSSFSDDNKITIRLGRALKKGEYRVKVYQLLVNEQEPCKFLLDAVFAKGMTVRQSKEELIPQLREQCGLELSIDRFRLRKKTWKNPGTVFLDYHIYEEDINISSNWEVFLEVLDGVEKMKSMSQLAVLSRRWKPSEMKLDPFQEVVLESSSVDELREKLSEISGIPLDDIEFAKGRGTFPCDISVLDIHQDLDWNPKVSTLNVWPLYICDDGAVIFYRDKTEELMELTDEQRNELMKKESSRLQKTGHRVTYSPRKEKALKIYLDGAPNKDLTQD
Summary of the method: as §1

USP48 = target: T3, USP48 (UniProt Q86UV5)
T3 sequence (whole entry): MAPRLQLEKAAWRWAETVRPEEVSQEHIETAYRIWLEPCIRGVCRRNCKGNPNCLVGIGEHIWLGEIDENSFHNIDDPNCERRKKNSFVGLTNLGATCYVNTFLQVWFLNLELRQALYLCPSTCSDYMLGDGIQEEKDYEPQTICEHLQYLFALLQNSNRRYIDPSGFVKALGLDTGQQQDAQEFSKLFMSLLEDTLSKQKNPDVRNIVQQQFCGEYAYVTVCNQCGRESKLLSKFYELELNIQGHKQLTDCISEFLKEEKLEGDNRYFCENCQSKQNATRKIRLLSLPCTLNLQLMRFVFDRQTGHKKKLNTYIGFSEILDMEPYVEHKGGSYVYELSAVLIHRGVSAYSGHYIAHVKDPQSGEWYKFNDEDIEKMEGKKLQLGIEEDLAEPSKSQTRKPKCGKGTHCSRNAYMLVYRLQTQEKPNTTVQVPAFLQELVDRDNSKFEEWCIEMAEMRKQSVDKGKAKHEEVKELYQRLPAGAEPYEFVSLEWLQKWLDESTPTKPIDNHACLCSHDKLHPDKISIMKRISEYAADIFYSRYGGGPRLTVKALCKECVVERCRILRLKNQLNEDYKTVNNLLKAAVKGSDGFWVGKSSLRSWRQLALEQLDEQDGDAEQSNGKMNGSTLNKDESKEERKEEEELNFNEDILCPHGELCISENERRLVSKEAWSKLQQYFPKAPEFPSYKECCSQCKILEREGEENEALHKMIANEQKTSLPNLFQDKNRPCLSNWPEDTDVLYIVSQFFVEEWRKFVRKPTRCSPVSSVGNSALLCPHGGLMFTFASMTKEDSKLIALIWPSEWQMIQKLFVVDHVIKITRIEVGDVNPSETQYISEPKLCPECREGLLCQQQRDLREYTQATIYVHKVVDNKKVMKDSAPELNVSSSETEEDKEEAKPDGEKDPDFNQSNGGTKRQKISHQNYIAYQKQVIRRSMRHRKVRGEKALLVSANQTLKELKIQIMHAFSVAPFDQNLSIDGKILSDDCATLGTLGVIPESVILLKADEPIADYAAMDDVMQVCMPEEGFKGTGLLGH
Summary of the method: as §1

USP5 = target: T4, USP5 (UniProt P45974)
T4 sequence (whole entry): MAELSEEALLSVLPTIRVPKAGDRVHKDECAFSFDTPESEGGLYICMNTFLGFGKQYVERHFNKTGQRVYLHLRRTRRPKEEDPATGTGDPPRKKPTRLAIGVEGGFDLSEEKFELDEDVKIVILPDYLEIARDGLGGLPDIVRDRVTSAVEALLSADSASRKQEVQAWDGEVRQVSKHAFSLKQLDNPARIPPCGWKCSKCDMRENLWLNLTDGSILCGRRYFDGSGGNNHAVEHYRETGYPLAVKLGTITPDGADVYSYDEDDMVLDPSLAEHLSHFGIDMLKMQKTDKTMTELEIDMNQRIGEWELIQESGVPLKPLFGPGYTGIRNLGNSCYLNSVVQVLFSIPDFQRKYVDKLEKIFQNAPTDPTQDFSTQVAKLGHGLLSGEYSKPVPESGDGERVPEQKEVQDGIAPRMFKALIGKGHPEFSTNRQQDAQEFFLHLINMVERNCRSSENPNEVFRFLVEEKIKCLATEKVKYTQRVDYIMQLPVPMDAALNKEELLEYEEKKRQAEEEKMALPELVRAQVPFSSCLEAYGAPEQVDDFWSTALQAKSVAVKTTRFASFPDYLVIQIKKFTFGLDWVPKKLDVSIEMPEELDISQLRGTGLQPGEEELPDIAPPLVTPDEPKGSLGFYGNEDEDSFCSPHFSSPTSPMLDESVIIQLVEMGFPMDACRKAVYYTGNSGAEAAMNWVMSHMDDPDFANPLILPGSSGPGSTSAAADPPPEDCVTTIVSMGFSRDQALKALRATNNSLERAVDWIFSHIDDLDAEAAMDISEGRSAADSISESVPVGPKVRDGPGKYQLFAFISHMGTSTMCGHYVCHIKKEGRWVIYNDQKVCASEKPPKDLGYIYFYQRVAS
Summary of the method: as §1

USP54 = USP54 (UniProt Q70EL1)
Summary of the method: as §1

USP7 = USP7 (UniProt Q93009)
Summary of the method: as §1

USP8 = target: T5, USP8 (UniProt P40818)
T5 sequence (whole entry): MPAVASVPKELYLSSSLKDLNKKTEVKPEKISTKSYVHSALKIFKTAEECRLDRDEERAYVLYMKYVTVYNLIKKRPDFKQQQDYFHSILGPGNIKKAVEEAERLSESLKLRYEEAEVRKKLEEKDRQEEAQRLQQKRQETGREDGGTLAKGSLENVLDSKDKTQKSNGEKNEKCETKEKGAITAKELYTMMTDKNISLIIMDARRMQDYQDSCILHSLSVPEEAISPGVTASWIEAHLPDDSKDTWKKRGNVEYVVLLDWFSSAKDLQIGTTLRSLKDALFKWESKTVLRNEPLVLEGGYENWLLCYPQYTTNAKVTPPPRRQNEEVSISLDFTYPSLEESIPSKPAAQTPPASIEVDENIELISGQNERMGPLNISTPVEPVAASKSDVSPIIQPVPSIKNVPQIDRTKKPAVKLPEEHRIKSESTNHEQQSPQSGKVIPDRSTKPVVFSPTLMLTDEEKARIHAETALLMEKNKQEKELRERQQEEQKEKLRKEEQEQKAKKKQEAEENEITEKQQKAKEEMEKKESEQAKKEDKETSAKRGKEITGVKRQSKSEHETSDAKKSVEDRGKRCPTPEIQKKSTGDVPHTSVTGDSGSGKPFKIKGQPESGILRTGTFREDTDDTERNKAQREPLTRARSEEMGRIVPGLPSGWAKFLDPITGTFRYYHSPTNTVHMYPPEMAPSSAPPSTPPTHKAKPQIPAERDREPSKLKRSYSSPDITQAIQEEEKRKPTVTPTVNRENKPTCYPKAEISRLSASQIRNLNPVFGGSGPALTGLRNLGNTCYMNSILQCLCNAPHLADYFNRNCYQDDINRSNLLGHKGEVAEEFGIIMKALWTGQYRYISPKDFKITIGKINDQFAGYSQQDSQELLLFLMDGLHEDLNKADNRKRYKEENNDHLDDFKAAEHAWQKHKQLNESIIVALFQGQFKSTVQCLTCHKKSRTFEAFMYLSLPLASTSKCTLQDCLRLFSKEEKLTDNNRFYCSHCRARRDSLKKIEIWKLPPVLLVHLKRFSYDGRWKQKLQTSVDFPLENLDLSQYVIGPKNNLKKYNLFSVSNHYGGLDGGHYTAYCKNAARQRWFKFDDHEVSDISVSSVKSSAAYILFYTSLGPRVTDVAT
Summary of the method: as §1

USP9X = USP9X (UniProt Q93008)
Summary of the method: as §1

UniProt O00487 = target: UniProt O00487
Summary of the method: as §1

Measured: log2 ratio of Biotin-Ahx-Ub-VS probe labelling

Sequence of USP9X (Q93008 whole entry): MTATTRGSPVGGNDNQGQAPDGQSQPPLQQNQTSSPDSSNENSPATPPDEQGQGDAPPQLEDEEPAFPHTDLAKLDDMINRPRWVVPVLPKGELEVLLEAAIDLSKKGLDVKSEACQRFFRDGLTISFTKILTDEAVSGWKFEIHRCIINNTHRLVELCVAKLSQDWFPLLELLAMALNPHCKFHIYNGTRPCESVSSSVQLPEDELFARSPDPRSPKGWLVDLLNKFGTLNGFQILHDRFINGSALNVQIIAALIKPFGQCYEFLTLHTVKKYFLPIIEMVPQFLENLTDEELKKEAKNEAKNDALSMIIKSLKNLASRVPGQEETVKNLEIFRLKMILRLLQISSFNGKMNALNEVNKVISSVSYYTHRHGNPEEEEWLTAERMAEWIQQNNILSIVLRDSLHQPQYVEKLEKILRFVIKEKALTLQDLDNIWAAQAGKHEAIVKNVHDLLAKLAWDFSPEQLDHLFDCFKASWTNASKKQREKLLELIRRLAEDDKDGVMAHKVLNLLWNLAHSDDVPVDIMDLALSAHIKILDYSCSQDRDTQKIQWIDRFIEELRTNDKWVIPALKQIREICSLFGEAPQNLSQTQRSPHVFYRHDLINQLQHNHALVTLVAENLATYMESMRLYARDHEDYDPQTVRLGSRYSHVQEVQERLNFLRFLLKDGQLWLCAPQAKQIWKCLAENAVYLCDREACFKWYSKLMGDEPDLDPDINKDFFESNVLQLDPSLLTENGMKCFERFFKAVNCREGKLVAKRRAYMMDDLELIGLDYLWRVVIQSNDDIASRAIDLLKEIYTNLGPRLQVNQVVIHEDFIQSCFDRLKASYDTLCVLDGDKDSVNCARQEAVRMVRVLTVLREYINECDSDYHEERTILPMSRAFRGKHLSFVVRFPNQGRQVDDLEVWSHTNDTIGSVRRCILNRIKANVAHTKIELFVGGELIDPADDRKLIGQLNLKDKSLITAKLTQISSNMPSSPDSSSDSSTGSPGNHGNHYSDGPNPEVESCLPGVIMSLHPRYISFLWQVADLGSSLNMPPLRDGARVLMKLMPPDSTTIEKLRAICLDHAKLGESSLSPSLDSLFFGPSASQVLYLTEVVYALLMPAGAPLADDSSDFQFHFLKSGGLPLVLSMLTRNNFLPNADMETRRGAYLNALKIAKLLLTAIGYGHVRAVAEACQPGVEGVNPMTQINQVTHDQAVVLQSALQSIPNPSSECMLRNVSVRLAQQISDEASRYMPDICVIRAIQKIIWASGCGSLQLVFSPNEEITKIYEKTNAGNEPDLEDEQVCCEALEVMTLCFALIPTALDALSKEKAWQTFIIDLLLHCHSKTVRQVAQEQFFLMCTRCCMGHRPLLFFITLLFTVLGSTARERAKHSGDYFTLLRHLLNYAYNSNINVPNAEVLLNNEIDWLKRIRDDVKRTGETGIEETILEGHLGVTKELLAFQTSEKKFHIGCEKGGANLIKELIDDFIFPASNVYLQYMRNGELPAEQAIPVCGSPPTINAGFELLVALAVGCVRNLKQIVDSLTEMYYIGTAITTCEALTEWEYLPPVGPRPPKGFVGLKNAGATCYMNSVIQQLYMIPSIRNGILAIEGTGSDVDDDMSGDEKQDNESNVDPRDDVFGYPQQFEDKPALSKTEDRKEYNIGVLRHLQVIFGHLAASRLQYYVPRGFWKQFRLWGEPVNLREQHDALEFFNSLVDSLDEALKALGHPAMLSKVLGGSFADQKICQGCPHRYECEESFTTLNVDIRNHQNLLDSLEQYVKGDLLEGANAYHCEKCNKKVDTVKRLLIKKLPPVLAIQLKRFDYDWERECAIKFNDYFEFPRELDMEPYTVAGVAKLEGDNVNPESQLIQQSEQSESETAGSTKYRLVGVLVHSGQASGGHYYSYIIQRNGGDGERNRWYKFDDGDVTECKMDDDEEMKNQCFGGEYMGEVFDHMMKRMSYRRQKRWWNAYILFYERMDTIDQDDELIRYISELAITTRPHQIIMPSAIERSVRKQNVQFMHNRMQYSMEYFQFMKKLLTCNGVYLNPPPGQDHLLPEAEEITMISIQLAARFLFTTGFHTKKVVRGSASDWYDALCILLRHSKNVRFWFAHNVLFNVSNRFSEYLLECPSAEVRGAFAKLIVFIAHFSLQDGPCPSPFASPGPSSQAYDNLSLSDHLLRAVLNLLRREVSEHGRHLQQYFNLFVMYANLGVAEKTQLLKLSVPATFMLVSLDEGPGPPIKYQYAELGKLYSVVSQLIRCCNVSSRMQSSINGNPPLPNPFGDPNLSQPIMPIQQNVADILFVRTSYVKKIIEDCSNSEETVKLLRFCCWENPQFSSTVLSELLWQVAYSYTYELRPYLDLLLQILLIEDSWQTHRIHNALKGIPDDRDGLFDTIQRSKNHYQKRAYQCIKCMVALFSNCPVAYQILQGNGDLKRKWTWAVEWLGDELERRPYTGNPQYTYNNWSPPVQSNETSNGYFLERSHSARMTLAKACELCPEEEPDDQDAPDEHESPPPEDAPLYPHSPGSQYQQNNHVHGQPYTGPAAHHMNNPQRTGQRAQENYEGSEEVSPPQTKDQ
Sequence of USP46 (P62068 whole entry): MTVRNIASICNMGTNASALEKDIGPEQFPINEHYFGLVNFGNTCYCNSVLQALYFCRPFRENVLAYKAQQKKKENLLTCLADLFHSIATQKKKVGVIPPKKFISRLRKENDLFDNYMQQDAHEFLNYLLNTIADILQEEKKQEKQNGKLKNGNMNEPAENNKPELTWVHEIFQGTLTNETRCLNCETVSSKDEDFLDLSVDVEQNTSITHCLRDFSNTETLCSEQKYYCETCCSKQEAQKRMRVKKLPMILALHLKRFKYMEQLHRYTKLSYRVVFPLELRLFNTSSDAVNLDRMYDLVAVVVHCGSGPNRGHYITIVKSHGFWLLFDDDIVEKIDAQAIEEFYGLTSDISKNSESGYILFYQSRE
Sequence of USP7 (Q93009 whole entry, looked up): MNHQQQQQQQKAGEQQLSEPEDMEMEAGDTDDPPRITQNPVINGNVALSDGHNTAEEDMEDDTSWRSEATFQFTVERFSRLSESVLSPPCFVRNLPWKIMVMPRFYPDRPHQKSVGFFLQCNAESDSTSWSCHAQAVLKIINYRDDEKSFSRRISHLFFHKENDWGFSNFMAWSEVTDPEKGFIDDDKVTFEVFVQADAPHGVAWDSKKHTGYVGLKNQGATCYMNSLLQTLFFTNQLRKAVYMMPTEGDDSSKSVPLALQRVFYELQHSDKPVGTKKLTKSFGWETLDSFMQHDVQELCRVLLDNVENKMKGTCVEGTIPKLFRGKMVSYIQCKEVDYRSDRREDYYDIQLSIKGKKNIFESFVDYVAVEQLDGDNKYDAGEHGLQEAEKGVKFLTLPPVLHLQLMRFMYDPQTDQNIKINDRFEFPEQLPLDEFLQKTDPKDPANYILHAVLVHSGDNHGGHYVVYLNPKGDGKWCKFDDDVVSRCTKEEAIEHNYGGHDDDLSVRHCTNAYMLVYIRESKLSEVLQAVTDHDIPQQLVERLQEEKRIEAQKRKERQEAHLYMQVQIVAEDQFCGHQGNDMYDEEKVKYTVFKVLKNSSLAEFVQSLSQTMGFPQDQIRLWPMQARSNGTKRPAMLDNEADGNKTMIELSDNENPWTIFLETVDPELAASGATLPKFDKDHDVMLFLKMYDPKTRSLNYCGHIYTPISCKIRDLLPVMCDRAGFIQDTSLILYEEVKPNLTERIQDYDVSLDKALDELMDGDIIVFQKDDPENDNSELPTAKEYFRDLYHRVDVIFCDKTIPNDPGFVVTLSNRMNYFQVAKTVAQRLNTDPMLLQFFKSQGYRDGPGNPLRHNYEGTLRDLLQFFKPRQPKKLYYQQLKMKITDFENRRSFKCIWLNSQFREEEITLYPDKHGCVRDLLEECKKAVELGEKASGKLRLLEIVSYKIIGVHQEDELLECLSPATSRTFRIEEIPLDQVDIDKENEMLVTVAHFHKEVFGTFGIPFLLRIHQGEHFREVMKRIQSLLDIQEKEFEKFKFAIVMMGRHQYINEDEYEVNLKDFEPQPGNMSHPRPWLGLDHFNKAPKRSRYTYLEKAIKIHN
Sequence of UniProt O00487 (O00487 whole entry): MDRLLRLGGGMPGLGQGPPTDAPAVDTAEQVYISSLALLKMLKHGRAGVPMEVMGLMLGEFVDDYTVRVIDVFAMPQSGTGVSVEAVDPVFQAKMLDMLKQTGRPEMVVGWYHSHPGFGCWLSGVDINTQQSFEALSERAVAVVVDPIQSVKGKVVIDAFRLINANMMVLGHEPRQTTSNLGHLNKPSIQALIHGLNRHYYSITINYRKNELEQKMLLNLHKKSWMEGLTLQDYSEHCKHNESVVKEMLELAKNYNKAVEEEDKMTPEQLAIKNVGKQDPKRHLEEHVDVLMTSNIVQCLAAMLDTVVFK

CC(O)CC1CCN(C(=O)CCl)CC1 (stereo not given)
inactive: USP42 0.406 | USP46 -0.263 | USP47 -0.689 | USP48 0.00631 | USP5 -0.447 | USP54 -0.0986 | USP7 -0.335 | USP8 -0.0562 | USP9X -0.195 | UniProt O00487 -0.189
